A number with no mark means an inactive call.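 The calls were made as follows: active = viability increase at or above a cutoff of the median across tested compounds plus 3 SD (cut at about 8.5% in these data, passing the limit was not always enough); inconclusive = some gains above the cutoff, reason not given; inactive = the rest.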
assay: viability gain of MRP-1-high H69AR cells under doxorubicin, pilot screen, MRP-1 activator project, CellTiter-Glo, duplicate (AID 807); settings: H69AR viability with doxorubicin, CellTiter-Glo luminescence; at 10 µM; stronger effect = higher value;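 also: compound pretreatment 18-22 h then 72 h combined with doxorubicin; 0% = doxorubicin alone and 100% = vehicle without doxorubicin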

Row | Structure (SMILES) | viability increase [%]
1 | O=C(NCCCN1CCCC1=O)c1ccc2c(c1)ncn2C1CCCCC1 | 1.87
2 | CC(CCc1ccccc1)NC(=O)CSc1nnnn1C (stereo not given) | -1.52
3 | Cc1cccc(-c2nnc(-c3ccccc3)o2)c1 | -5.21
4 | COc1ccc2[nH]c(C)c(CCN3C(=O)C4CC=CCC4C3=O)c2c1 (stereo not given) | 0.77
5 | CCc1ccccc1NC(=O)c1cc(-c2cccc(O)c2)on1 | -1.49
6 | O=C(O)[C@H](Cc1ccccc1)N1Cc2ccccc2C1=O | -2.35
7 | c1cnn(-c2nc(N3CCOCC3)nc(N3CCOCC3)n2)c1 | -5.18
8 | O=C(COc1ccc(S(=O)(=O)NC2CCCCC2)cc1)N1CCN(c2ccc(F)cc2)CC1 | -0.23
9 | Fc1ccc(C2CC(c3ccccc3)Nc3ncnn32)cc1 (stereo not given) | -0.63
10 | Cn1c(C(=O)N2CCN(c3ncccn3)CC2)cc2c(=O)n(C)c3ccccc3c21 | 2.83
11 | Cc1csc2nc(CNS(=O)(=O)c3ccc4c(c3)OCCO4)cn12 | -1.85
12 | O=C(NC1CCCCC1)c1ccc(S(=O)(=O)N2CCOCC2)cc1 | 0.17
13 | CC(C)CC(NS(=O)(=O)c1ccc2c(c1)oc(=O)n2C)C(=O)N1CC=C(c2ccccc2)CC1 (stereo not given) | -3.44
14 | O=C1CC(N2CCN(C/C=C/c3ccccc3)CC2)C(=O)N1CCc1ccccc1 (stereo not given) | -0.11
15 | CC(=O)C(C)Oc1ccc2c3c(c(=O)oc2c1)CCCC3 (stereo not given) | 0.37
16 | CCOC(=O)c1c(C)n(C)c2ccc(OCC(O)CN3CCCCCC3)cc12 (stereo not given) | -5.4
17 | COCCOC(=O)C1=C(C)NC2=C(C(=O)CC(C)(C)C2)C1c1ccc2c(c1)OCO2 (stereo not given) | -1.42
18 | COc1cc(OC)cc(C(=O)NCC2CCCO2)c1 (stereo not given) | -1.51
19 | O=C(O)c1ccc2c(c1)N(Cc1cccc(F)c1)C(=O)CS2 | 0.93
20 | COc1ccc(S(=O)(=O)Cc2ccc(C(=O)N3CCN(c4cccc(C)c4C)CC3)o2)cc1 | -5.44

Row | Structure (SMILES) | viability increase [%]
21 | CCSc1nc2ccccc2n1S(=O)(=O)c1ccccc1 | -0.8
22 | CN1CCN(Cc2ccc(-c3ccc(Cl)cc3)o2)CC1 | -2.14
23 | CCCn1c2ccccc2c2cc(C(=O)O)ccc21 | -3.03
24 | Clc1ccccc1-c1ccc(/C=N/n2cnnc2)o1 | -1.41
25 | CCOc1ccc(OCC)c(S(=O)(=O)NCc2ccc3c(c2)OCO3)c1 | -2.97
26 | COc1cccc(C2NC(CCSC)(C(=O)O)C3C(=O)N(C(C)C)C(=O)C23)c1O (stereo not given) | 0.13
27 | O=C(NCCCN1CCc2ccccc2C1)C1CCN(c2nnc(-n3cccc3)s2)CC1 | -3.55
28 | N#Cc1ccc(N2CCN(C(=O)c3cccc(F)c3)CC2)c(F)c1 | -2.03
29 | COC(=O)c1sc2nc3c(cc2c1N)COC(C)(C)C3 | -1.54
30 | O=C1CC(c2nc3ccccc3[nH]2)CN1c1ccccc1F (stereo not given) | -0.52
31 | COc1cc2[nH]c(=O)n(CCCC(=O)NCCc3ccccc3)c(=O)c2cc1OC | -3.37
32 | CCOc1ccc(NC(=O)c2ccc(N)cc2)cc1 | -2.73
33 | Cc1cc(Nc2ccc(F)cc2)n2nc(C)nc2n1 | -0.76
34 | O=C1Nc2ccccc2C(O)(C(=O)N2CCCCC2)N1c1ccccc1 (stereo not given) | -1.87
35 | CCCCN1C(=O)C(O)(CC(=O)c2ccccc2OC)c2ccccc21 (stereo not given) | -3.31
36 | CCOC(=O)C1=C(C)S/C(=C\N(C)C)C1=O | -0.78
37 | CCC(C)NC(=O)c1ccc(CS(=O)(=O)c2ccc(OC)cc2)o1 (stereo not given) | -1.33
38 | CCCCCSc1nnc2c(n1)OC(C)N(C(C)=O)c1ccccc1-2 (stereo not given) | -4.28
39 | O=C(c1cc(-c2cccc(O)c2)on1)N1CCc2ccccc2C1 | 1.48
40 | N=c1n(-c2ccccc2)c(O)cc(=O)n1-c1ccccc1 | 0.05

— PubChem BioAssay
